The nature of assay [1]: compounds altering viability of human ES cells (AID 493140; call rule not given here;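 note: cells exposed to compounds for four days before counting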). Particulars: human embryonic stem cell survival screen; stronger effect = higher value.
The nature of assay [2]: P. berghei load reduction in hepatocytes – cell-based, HepG2, luciferase luminescence, HepG2 viability, primary screen (AID 624349; in the data active = parasite load remaining mostly below about 12%, no sharp cut-off; inactive = mostly above about 10%;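 note: 100% = mean of DMSO negative control wells on the same plate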). Particulars: P. berghei liver stage in HepG2, luciferase luminescence, concentration not given here; parasite load remaining: stronger effect = lower value; viability: measured here: HepG2 viability without parasites.
A short description of assay [3]: Wnt pathway potentiators raising nuclear beta-catenin – imaging, WNT3A-conditioned medium, mouse C2C12, NPC library, primary screen (AID 1117326; in the data active = nuclear beta-catenin stimulation mostly above about 4.2%, no sharp cut-off; inactive = mostly below about 10%). Particulars: stronger effect = higher value.
Assay [4] can be described thus: stimulators of insulin release from INS-1E, primary screen, cell-based, 5 mM glucose, NPC library (AID 1117329;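 active = compound raises insulin release from rat beta cells at 5 mM glucose, no numeric limit stated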). Particulars: rat INS-1E insulin secretion, at 10 µM, stronger effect = higher value.
Assay [5] can be described thus: growth inhibition of GSK3B-pretreated HCT116 cells – cell-based, CellTiter-Glo, 0.2 to 20 µM (AID 1117336;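 active = compounds lowering colon cancer cell viability after pretreatment blocking the GSK3B kinase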). The note with it: HCT116 viability after GSK3B inhibitor, at 20 µM, stronger effect = higher value. Background: In ATP-based viability assays light output follows the ATP content of the culture.
Assay [6] is described as follows: inhibition of endothelial tube formation, primary screen, imaging, VEGF stimulated, CD31 staining, tube area, NPC library (AID 1117340;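 active = compound that reduces growth-factor-driven endothelial tube area in a mixed cell culture, no cutoff stated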). The note with it: VEGF-stimulated ADSC/ECFC co-culture, at 10 µM, stronger effect = higher value.
Assay [7] can be described thus: GLP1 release stimulators, primary, NCI-H716, NPC library (AID 1117341;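 active = compound raises GLP1 secretion from the human gut endocrine cells, with no numeric limit stated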). Particulars: NCI-H716 cells, at 10 µM, stronger effect = higher value.
Assay [8] is described as follows: HCT116 colon cancer cell growth inhibition, primary screen, CellTiter-Glo luminescence, NPC library (AID 1117342). Particulars: at 20 µM (top of the series).
Assay [9] can be described thus: reduced SW480 viability measured with CellTiter-Glo, NPC library, primary (AID 1117343;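 active = compounds that lower viability of the colon cancer cells in the luminescence readout, with no numeric limit stated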). The note with it: CellTiter-Glo luminescence; at 20 µM (top of the series) unless noted.
Assay [10] can be described thus: NPC library primary testing for decreased DLD-1 cell viability via CellTiter-Glo (AID 1117346;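 active = compounds that lower survival of DLD-1 colon cancer cells in the luminescence readout, no cutoff given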). The note with it: DLD-1 viability, CellTiter-Glo luminescence; at 20 µM (top of the series).
A short description of assay [11]: viability loss with induced miR-34 in A549 – imaging, A549 dox-inducible miR-34, nuclei and caspase counts, primary screen (AID 1347080;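 active = compounds whose cell count with miR-34 switched on is under 0.7 times the count with it off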). Particulars: A549 miR-34 inducible, Hoechst nuclei count, 48 h.
A short description of assay [12]: MELAS cybrid and Rieske KO viability enhancers – cell-based, MELAS cybrids, Rieske KO mouse fibroblasts, CellTiter-Glo, primary screen (AID 1508586;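 active = mean z-score across replicates of 1.96 or higher in either the MELAS or the Rieske mutant cell line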;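 note: z relative to plate mean and SD of compound and empty wells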). Particulars: low glucose.
The target of assay [13] is NAD(+) hydrolase SARM1 (Homo sapiens) (UniProt Q6SZW1). The experiment in a line: blocking NAD cleavage by SARM1 SAM-TIR – cell lysate, NAD-Glo luminescence (AID 1508614;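 active = compound whose remaining NAD level is above about 45 nM, limit read from the data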;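 note: higher remaining NAD means stronger inhibition of SARM1 NADase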). Particulars: SAM-TIR HEK293T lysate NADase, at 1 µM, stronger effect = higher value.
Assay [14] concerns the target ATP-dependent translocase ABCB1 (Homo sapiens) (UniProt P08183). Description: P-glycoprotein substrate transport blockade – cell-based (AID 377; in the data active = fluorescence slope change above about 50%). Particulars: MDR1-expressing cells, fluorescent substrate accumulation slope; stronger effect = higher value; concentration not given here.
Where [15] appears, read: stronger effect = lower value, cell number ratio, induced over uninduced.
Setting [16] is: measured here: relative caspase fold change +Dox/-Dox.
Setting [17] is: measured here: total cells with miR-34 induction, stronger effect = lower value.
Where [18] appears, read: measured here: total cells without miR-34 induction.
[19] abbreviates: MELAS cybrid survival, CellTiter-Glo 48 h, stronger effect = higher value.
Setting [20] is: Rieske KO mouse fibroblast survival, CellTiter-Glo 72 h.

SMILES strings stand for the structures. Where “and” joins values, the source holds several entries; their conditions need not be identical. Equal entries are not always repeated. Records with an inconclusive call do not appear. Calls of active or inactive are those of the source.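 Rule for the calls, unless noted: active = compounds that lower survival of HCT116 colon cancer cells in the luminescence readout, no numeric limit stated; inactive = the rest.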

As a reminder, the viability is a read-out of living cells in per cent, often relative to untreated cells.

Chain of NAD(+) hydrolase SARM1 (Homo sapiens) (Q6SZW1 whole entry, looked up): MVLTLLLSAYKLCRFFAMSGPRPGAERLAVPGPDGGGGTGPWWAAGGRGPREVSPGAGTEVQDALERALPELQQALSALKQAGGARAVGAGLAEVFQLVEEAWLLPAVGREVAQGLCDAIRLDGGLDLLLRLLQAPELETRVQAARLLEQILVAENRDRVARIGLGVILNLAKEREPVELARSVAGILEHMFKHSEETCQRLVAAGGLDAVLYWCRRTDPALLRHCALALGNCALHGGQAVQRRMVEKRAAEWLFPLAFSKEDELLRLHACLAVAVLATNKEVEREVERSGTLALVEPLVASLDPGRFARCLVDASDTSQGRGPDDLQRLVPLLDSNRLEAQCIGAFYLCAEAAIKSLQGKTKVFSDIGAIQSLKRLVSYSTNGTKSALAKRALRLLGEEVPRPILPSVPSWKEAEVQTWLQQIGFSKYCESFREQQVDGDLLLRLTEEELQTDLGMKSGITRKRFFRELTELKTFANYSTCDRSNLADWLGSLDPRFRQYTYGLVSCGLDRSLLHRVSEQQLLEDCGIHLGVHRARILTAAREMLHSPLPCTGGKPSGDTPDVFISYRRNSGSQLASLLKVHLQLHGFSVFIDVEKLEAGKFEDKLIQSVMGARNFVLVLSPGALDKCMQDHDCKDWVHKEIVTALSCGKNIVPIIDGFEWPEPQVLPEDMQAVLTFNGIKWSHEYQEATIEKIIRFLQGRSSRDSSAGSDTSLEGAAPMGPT
Chain of ATP-dependent translocase ABCB1 (Homo sapiens) (P08183 whole entry, looked up): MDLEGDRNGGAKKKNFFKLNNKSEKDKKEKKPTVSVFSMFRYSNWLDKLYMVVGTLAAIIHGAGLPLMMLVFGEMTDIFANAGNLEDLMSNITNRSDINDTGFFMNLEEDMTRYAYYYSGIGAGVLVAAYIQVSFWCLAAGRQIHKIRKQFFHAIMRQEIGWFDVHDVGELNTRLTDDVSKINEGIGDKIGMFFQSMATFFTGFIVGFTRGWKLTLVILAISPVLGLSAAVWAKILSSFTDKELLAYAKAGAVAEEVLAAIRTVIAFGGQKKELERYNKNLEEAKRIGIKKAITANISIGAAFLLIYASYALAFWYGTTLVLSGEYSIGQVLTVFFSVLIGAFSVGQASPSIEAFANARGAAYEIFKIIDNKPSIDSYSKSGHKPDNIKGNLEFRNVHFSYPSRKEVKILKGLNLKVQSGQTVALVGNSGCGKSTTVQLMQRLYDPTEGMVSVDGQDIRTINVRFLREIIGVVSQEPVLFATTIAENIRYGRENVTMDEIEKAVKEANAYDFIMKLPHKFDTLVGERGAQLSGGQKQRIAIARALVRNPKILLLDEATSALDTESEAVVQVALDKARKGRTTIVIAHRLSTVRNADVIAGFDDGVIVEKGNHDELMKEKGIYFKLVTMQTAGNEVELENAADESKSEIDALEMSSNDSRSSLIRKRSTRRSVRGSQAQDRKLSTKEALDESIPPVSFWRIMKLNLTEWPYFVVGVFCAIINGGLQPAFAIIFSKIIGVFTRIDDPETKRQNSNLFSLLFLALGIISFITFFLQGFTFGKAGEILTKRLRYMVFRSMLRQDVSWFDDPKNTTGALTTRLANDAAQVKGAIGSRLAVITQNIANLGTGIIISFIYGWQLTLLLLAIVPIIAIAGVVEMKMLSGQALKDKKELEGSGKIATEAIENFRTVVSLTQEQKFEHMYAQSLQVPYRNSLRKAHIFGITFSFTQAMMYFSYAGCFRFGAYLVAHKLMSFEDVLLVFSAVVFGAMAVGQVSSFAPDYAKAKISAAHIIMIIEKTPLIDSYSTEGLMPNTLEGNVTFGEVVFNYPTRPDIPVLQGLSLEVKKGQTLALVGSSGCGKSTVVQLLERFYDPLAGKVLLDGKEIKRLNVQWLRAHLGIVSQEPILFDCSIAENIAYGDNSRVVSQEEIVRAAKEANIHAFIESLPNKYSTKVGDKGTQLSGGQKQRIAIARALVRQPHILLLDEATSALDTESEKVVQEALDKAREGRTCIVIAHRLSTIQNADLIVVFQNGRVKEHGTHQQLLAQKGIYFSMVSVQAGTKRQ

As for `CC(CNC1CCCCC1)OC(=O)c1ccccc1` (centres undefined), in assay [1], the survival was 2.08 (inactive). For the same molecule, the parasite load remaining in [2] is 83.5% (inactive). Further, the viability in [2] was found to be 92%. In addition, the nuclear beta-catenin stimulation is 0.9% (inactive) in [3] (at 10 µM) and 2.3% in assay [3] (stimulation, at 2 µM). Besides, the insulin secretion stimulation in assay [4] is 5.6% (inactive). Also, in assay [5], the viability decrease was -14.5% (inactive). Besides, in [6], the tube area decrease is 19.9% (inactive). The GLP1 secretion stimulation in assay [7] is 3.9% (inactive). Also, the inhibition of viability in assay [8] was -12.8% (inactive). Also, the viability decrease (inhibition) in assay [9] is -11.7% (inactive); in [10] it was -10.5% (inactive). In addition, the fold change in assay [11] (setting [15]) is 0.95 (inactive); in assay [11] (setting [16]), 0.946. Further, the cell count in assay [11] (setting [17]) was 9180; in assay [11] (setting [18]) it was 9670. Besides, the z-score in assay [12] (setting [19]) was -0.814 (inactive); in assay [12] (setting [20]), -0.57.
Consider `O=C1CC[C@@H](C(=O)O)N1`, for which the nuclear beta-catenin stimulation in assay [3] (at 10 µM) was 2.4% (inactive); in [3] (stimulation, at 2 µM) it was 0.7%. In assay [4], the insulin secretion stimulation is -1.4% (inactive). Moreover, in assay [5], the viability decrease was -1.95% (inactive). Further, the tube area decrease in [6] is 9.1% (inactive). Also, the GLP1 secretion stimulation in assay [7] is -0.7% (inactive). Also, the inhibition of viability in assay [8] was 11.4% (inactive). Besides, the viability decrease (inhibition) in [9] was 17.1% (inactive); in assay [10], 6.75% (inactive). Moreover, the fold change is 0.878 (inactive) in assay [11] (setting [15]) and 0.936 in assay [11] (setting [16]). The values for the cell count in [11] (setting [17]) and in [11] (setting [18]) were 8600 and 9800, respectively. Further, in assay [13], the remaining NAD is 10 nM (inactive).
For `O=C(O)c1ccc[n+]([O-])c1`, the nuclear beta-catenin stimulation is -0.8% (inactive) in assay [3] (at 10 µM) and 2% in assay [3] (stimulation, at 2 µM). Further, the insulin secretion stimulation in [4] is -0.6% (inactive). Moreover, in assay [5], the viability decrease is -4.35% (inactive). Moreover, in assay [6], the tube area decrease is 11.3% (active). Also, the GLP1 secretion stimulation in assay [7] was 0% (inactive). In [8], the inhibition of viability was -1.7% (inactive). Besides, the viability decrease (inhibition) is 14.2% (inactive) in assay [9] and -2.85% (inactive) in assay [10]. The figures for the fold change in assay [11] (setting [15]) and in assay [11] (setting [16]) were 0.936 (inactive) and 0.969, respectively. The cell count worked out at 8660 in assay [11] (setting [17]) and 9250 in assay [11] (setting [18]). In addition, the remaining NAD in [13] is 10 nM (inactive).
For `OCc1ccccn1`, the nuclear beta-catenin stimulation in [3] (at 10 µM) was -1% (inactive); in [3] (stimulation, at 2 µM), 0.3%. Further, the insulin secretion stimulation in assay [4] is 0% (inactive). In [5], the viability decrease is 4.8% (inactive). The tube area decrease in assay [6] was -15.2% (inactive). For the same molecule, the GLP1 secretion stimulation in assay [7] is -2.9% (inactive). For the same molecule, the inhibition of viability in [8] is -23.7% (inactive). The viability decrease (inhibition) in assay [9] is 30.6% (active); in assay [10] it was -10.2% (inactive). Also, the fold change in assay [11] (setting [15]) was 0.898 (inactive); in assay [11] (setting [16]) it was 0.701. In addition, the cell count in [11] (setting [17]) is 8220; in assay [11] (setting [18]), 9160. The remaining NAD in assay [13] is 10 nM (inactive).
As for `CN1CCCN(C(c2ccccc2)c2ccc(Cl)cc2)CC1` (centres undefined), in [14], the fluorescence slope change was 122% (active). Besides, the survival in assay [1] is 4.08 (inactive). For the same molecule, the parasite load remaining in assay [2] was 48.8% (inactive) and 98.3% (inactive). Besides, the viability in assay [2] was 42.5% and 88%. Besides, the nuclear beta-catenin stimulation was 3.7% (inactive) in assay [3] (at 10 µM) and 1.3% in [3] (stimulation, at 2 µM). The insulin secretion stimulation in [4] was 2.9% (active). Further, the viability decrease in assay [5] is 96% (active). The tube area decrease in assay [6] was 38.7% (inactive). In addition, the GLP1 secretion stimulation in assay [7] is 13.9% (inactive). Also, in assay [8], the inhibition of viability was 96.5% (active). In addition, the results for the viability decrease (inhibition) in [9] and in assay [10] were 122% (active) and 71% (active), respectively. Also, the fold change in [11] (setting [15]) is 0.886 (inactive); in assay [11] (setting [16]), 1.48. For the same molecule, the values for the cell count in [11] (setting [17]) and in [11] (setting [18]) were 7610 and 8580, respectively. The z-score in assay [12] (setting [19]) is -0.68 (inactive); in [12] (setting [20]), 0.377.

For the origin of these results see PubChem BioAssay.
